Measured values taken from the supplement of paper PMC10849652.
The full data set covers some 7,900 targets. This sample favours those with a hit. About 0.6% of all pairs of compound and target were hits. Unmarked numbers belong to inactive results.

Experiments:
Assay in all cases: log2 fold change, soluble protein after heating vs DMSO (PISA); higher = thermal stabilisation; K562 cells, 10 uM, 30 min; active = over 0.2 and 3.5 SD of the protein, either way, in both replicates (recomputed)
erlotinib = compound: C#Cc1cccc(Nc2ncnc3cc(OCCOC)c(OCCOC)cc23)c1 [erlotinib]
Procedure, shortened: (§1)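 Quantification of soluble protein used TMTpro 16plex LC-MS/MS, with channel sums equalised. Samples were the supernatant after 21,000xg for 90 min of pooled aliquots from K562 cells (2×10^6 cells/mL) treated with 10 μM compound for 30 min, heated for 3 min over 48°C-58°C, and extracted in PBS with 0.5% NP-40 at 4°C. Values, from duplicates, describe thermal stability against control samples on a log2 fold-change scale.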

[1] = compound: C/C(=N\NC(=O)C1=CC(=CC=C1)S(=O)(=O)N2CCOCC2)/C3=C(C=CC(=C3)Cl)O
Procedure, shortened: as §1

[2] = compound: C1=CC(=C(C=C1Cl)C2=NC3=NC=CN=C3C(=N2)NC4=CC=NC=C4)F
Procedure, shortened: as §1

[3] = compound: C1=CC(=CC=C1C2=NC3=C(N2)C=C(C=C3)C(=O)N)OC4=CC=C(C=C4)Cl
Procedure, shortened: as §1

[4] = compound: C1=CC2=C(C=CC(=C2)/C=C\3/C(=O)NC(=NCC4=CC=CS4)S3)N=C1
Procedure, shortened: as §1

[5] = compound: C1=CC2=NC=CN=C2C=C1/C=C/3\C(=O)NC(=O)S3
Procedure, shortened: as §1

[6] = compound: C1=CC=C(C=C1)C2=NC(=C(N2)C3=CC=NC=C3)C4=CC(=C(C=C4)Cl)O
Procedure, shortened: as §1

[7] = compound: C1=CC=C2C(=C1)C3=NNC4=CC=CC(=C43)C2=O
Procedure, shortened: as §1

[8] = compound: C1CCN(C1)C(=O)NC2=CC=CC(=C2)NC3=NC=C(C(=N3)NCCC4=CN=CN4)Br
Procedure, shortened: as §1

[9] = compound: C1CN(CCC1(CC2=CC=C(C=C2)Cl)N)C3=NC=NC4=C3C=CN4
Procedure, shortened: as §1

IRAK-1-4 Inhibitor I = compound: C1COCCN1CCN2C3=CC=CC=C3N=C2NC(=O)C4=CC(=CC=C4)[N+](=O)[O-] [IRAK-1-4 Inhibitor I]
Procedure, shortened: as §1

ibrutinib = compound: C=CC(=O)N1CCC[C@@H](n2nc(-c3ccc(Oc4ccccc4)cc3)c3c(N)ncnc32)C1 [ibrutinib]
Procedure, shortened: as §1

[10] = compound: CC(=O)c1cnc2ccc(-c3cc(Cl)c(O)c(Cl)c3)nc2c1N[C@H]1CC[C@H](CN(C)C)CC1
Procedure, shortened: as §1

ralimetinib = compound: CC(C)(C)Cn1c(N)nc2ccc(-c3[nH]c(C(C)(C)C)nc3-c3ccc(F)cc3)nc21 [ralimetinib]
Procedure, shortened: as §1

[11] = compound: CC(C)(O)CC(=O)NCCn1ccc2ncnc(Nc3ccc(Oc4cccc(C(F)(F)F)c4)c(Cl)c3)c21
Procedure, shortened: as §1

[12] = compound: CC(C)C1=C2N=C(C=C(N2N=C1)NCC3=CC=CC=C3)NCCCCCCN
Procedure, shortened: as §1

[13] = compound: CC(C)C[C@@H](C=O)NC(=O)[C@H](CC(C)C)NC(=O)[C@H](CC(C)C)NC(=O)OCc1ccccc1
Procedure, shortened: as §1

pinometostat = compound: CC(C)N(C[C@H]1O[C@@H](n2cnc3c(N)ncnc32)[C@H](O)[C@@H]1O)[C@H]1C[C@@H](CCc2nc3cc(C(C)(C)C)ccc3[nH]2)C1 [pinometostat]
Procedure, shortened: as §1

[14] = compound: CC1=C(C(CC(=O)N1)C2=CC=C(C=C2)C(F)(F)F)C(=O)NC3=C(C=C4C(=C3)C=NN4)F
Procedure, shortened: as §1

[15] = compound: CC1=C(C2=C(C=C1)C(=O)C3=CC=CC=C3N2CCCN)C
Procedure, shortened: as §1

Sequence of UniProt Q53FZ2 (Q53FZ2 whole entry, looked up): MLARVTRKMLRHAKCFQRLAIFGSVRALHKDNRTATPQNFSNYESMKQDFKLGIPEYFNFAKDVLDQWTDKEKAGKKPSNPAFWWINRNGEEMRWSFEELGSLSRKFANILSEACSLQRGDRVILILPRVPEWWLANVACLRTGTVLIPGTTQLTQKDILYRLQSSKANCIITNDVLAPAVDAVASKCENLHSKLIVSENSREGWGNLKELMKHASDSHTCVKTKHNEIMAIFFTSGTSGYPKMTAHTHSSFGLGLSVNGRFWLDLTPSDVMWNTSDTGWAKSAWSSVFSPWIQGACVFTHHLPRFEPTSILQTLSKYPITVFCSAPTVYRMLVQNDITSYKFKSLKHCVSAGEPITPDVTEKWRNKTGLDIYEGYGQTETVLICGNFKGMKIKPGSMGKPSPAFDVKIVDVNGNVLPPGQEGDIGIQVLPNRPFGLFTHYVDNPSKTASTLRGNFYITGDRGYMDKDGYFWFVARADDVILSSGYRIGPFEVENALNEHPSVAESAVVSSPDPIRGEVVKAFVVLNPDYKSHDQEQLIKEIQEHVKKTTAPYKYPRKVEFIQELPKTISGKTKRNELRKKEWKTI
Sequence of UniProt Q9UQB8 (Q9UQB8 whole entry, looked up): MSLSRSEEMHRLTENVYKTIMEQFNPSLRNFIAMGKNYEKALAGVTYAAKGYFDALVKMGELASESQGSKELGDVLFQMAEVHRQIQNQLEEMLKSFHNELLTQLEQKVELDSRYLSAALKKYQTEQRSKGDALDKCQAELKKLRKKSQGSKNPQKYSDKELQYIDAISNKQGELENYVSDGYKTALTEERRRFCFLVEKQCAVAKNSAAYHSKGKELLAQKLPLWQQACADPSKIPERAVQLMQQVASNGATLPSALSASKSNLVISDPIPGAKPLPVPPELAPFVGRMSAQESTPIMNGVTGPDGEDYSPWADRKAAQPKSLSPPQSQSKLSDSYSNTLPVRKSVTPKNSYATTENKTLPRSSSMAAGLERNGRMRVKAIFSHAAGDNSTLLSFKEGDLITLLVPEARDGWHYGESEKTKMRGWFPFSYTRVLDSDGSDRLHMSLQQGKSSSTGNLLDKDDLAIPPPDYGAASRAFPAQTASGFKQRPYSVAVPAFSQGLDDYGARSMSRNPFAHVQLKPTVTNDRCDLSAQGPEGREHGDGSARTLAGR
Sequence of UniProt Q9NXW9 (Q9NXW9 whole entry, looked up): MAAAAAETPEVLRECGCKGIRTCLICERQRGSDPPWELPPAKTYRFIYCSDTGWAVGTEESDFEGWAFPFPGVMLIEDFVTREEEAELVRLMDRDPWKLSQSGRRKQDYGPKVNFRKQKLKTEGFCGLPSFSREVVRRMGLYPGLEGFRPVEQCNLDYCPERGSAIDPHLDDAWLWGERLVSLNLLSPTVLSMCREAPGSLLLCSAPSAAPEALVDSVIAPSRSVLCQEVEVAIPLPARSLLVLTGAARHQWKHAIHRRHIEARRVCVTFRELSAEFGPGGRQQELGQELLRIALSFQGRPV
Sequence of UniProt P55263 (P55263 whole entry, looked up): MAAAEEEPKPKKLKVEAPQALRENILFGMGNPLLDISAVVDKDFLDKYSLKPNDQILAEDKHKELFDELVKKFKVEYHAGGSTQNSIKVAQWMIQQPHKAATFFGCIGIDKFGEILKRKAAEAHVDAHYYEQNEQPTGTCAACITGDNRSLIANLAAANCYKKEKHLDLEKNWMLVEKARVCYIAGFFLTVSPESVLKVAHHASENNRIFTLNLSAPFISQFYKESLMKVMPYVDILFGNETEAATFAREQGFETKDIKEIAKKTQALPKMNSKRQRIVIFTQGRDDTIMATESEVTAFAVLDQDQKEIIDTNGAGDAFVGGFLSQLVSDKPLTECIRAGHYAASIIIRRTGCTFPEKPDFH
Sequence of UniProt O14727 (O14727 whole entry, looked up): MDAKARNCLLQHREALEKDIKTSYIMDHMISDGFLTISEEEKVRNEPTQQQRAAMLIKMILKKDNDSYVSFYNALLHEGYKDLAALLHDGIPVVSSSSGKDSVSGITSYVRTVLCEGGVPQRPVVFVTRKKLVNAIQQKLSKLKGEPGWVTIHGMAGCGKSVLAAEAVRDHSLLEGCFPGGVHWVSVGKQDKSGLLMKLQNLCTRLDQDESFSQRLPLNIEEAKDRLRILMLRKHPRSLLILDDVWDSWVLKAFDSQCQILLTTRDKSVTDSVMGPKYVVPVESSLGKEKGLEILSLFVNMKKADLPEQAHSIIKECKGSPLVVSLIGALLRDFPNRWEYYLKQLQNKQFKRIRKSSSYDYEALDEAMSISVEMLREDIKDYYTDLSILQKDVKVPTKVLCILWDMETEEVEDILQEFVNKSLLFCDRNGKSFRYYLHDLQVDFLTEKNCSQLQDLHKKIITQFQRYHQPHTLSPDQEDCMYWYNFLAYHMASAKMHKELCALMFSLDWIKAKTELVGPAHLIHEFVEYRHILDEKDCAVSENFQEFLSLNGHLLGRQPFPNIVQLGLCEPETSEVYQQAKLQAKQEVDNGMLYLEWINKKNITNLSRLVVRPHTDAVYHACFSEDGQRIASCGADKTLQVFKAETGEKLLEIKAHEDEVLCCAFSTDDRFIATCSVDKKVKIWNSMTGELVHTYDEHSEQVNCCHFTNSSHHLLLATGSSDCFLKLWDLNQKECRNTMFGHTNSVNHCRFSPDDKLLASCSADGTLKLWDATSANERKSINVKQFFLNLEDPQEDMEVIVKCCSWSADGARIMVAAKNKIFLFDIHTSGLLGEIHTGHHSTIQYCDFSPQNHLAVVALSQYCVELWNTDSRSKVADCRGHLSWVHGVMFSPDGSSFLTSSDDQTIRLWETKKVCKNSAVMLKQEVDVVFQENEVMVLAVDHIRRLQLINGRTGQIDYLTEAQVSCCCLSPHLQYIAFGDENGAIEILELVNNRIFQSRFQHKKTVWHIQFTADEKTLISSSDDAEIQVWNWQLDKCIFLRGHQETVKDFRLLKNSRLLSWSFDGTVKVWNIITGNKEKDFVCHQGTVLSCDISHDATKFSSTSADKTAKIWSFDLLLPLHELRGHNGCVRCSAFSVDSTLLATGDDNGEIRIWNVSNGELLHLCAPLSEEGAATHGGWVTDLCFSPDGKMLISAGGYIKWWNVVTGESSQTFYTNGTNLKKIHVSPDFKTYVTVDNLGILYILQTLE
Sequence of UniProt Q8IUR7 (Q8IUR7 whole entry, looked up): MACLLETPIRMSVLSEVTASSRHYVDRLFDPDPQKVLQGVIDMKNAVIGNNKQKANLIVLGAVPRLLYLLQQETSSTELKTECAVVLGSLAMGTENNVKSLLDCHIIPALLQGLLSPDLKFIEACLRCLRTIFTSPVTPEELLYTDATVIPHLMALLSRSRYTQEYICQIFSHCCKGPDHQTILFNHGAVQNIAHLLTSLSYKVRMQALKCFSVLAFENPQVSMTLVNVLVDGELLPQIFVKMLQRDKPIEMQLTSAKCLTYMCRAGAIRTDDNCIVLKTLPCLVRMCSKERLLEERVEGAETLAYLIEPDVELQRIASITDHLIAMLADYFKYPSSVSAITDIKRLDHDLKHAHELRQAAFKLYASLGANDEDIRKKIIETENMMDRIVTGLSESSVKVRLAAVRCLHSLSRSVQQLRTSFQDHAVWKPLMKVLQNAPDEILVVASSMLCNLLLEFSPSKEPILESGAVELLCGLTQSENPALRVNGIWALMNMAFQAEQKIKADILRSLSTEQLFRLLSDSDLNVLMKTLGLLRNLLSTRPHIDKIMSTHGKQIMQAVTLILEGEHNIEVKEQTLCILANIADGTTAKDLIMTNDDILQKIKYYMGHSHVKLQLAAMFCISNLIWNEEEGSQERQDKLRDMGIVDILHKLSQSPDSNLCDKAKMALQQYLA
Sequence of UniProt P08243 (P08243 whole entry, looked up): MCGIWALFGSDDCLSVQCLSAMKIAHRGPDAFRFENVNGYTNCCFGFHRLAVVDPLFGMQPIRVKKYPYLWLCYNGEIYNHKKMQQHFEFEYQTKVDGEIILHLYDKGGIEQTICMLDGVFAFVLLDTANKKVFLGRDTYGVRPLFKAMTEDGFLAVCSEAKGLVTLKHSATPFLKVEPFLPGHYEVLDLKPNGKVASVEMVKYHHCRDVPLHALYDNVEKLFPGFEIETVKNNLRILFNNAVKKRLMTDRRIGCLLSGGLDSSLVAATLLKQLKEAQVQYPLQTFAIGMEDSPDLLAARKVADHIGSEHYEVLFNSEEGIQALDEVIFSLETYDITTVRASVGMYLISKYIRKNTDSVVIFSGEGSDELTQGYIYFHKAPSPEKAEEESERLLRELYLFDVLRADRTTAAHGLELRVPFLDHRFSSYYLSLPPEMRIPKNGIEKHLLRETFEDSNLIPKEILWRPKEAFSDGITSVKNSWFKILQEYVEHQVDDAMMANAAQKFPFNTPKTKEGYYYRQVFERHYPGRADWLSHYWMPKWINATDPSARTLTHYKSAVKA
Sequence of UniProt P54709 (P54709 whole entry, looked up): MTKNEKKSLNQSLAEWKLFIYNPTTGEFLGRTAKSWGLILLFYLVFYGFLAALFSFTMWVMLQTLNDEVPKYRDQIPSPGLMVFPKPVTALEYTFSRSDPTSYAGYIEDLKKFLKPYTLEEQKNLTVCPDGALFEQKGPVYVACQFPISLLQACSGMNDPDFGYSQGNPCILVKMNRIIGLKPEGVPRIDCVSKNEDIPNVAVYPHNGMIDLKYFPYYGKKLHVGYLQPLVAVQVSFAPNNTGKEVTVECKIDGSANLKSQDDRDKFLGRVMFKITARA
Sequence of UniProt Q86WA6 (Q86WA6 whole entry, looked up): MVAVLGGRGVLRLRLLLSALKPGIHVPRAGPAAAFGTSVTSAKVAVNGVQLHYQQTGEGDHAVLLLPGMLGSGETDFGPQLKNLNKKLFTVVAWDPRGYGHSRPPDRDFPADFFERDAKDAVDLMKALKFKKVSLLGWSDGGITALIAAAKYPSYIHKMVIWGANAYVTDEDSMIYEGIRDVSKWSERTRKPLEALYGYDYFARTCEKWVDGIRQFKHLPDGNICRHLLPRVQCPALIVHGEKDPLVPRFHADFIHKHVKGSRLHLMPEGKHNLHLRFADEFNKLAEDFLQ

Target | log2 fold change (erlotinib) | log2 fold change [1] | log2 fold change [2] | log2 fold change [3] | log2 fold change [4] | log2 fold change [5] | log2 fold change [6] | log2 fold change [7] | log2 fold change [8] | log2 fold change [9] | log2 fold change (IRAK-1-4 Inhibitor I) | log2 fold change (ibrutinib) | log2 fold change [10] | log2 fold change (ralimetinib) | log2 fold change [11] | log2 fold change [12] | log2 fold change [13] | log2 fold change (pinometostat) | log2 fold change [14] | log2 fold change [15]
ACSM3 (UniProt Q53FZ2) | 0.078 | 0.01 | 0.076 | -0.235 | 0.088 | -0.009 | -0.078 | -0.072 | 0.009 | 0.01 | 0 | -0.021 | -0.11 | -0.003 | -0.397 (active) | -0.155 | -0.086 | 0.046 | -0.001 | 0.041
BPHL (UniProt Q86WA6) | -0.016 | 0.053 | 0.057 | -0.016 | 0.142 | 0.058 | -0.028 | 0.02 | -0.38 (active) | 0.182 | 0.009 | -0.062 | -0.034 | -0.045 | -0.023 | 0.123 | 0.071 | 0.061 | 0.016 | -0.244
ADK (UniProt P55263) | 0.293 | -0.034 | 0.06 | -0.062 | 0.079 | 0.005 | 0.035 | 0.042 | -0.032 | 0.085 | 0.08 | 0.034 | 0.184 | 0.246 | -0.002 | 0.074 | -0.058 | 0.016 | -0.101 | -0.001
BRD8 (UniProt Q9H0E9) | -0.057 | -0.036 | -0.067 | 0.068 | -0.005 | 0.037 | -0.074 | -0.064 | 0.016 | -0.058 | 0 | -0.014 | -0.009 | -0.022 | -0.012 | -0.013 | 0.098 | 0.001 | 0.03 | -0.019
ACSL4 (UniProt O60488) | 0.16 | 0.02 | -0.021 | 0.727 (active) | 0.13 | 0.024 | 0.226 | 0.357 (active) | -0.058 | -0.002 | -0.067 | 0.001 | 0 | 0.049 | -0.237 | -0.443 (active) | 0.038 | 0.098 | 0.019 | 0
BAP1 (UniProt Q92560) | 0.182 | -0.013 | -0.142 | -0.048 | -0.128 | 0.06 | -0.104 | -0.05 | -0.078 | -0.088 | -0.038 | -0.056 | -0.125 | 0.06 | -0.014 | -0.217 | 0.048 | 0.163 | -0.116 | -0.17
BAIAP2 (UniProt Q9UQB8) | 0.033 | 0.089 | 0.012 | -0.008 | 0.018 | 0.017 | 0.014 | -0.063 | -0.101 | -0.016 | -0.016 | -0.032 | -0.265 (active) | -0.034 | -0.033 | -0.056 | 0.062 | 0 | 0.001 | 0.041
ARMC8 (UniProt Q8IUR7) | -0.079 | -0.029 | -0.029 | 0.027 | -0.047 | 0.013 | 0.051 | -0.005 | -0.002 | -0.027 | -0.025 | -0.017 | 0.036 | 0.084 | -0.011 | -0.01 | -0.093 | -0.021 | -0.025 | -0.07
AKAP8 (UniProt O43823) | -0.056 | 0.032 | 0.074 | 0.039 | -0.028 | -0.004 | -0.039 | -0.068 | 0.015 | 0.018 | 0.058 | 0.002 | -0.205 | -0.018 | -0.097 | 0.019 | 0.054 | 0.003 | 0.056 | -0.113
ATRN (UniProt O75882) | 0.006 | 0.037 | -0.113 | -0.148 | 0.098 | 0.04 | – | -0.166 | -0.052 | 0.018 | -0.084 | 0.083 | 0.012 | – | -0.02 | 0.033 | – | 0.079 | -0.08 | 0.044
ARL3 (UniProt P36405) | -0.009 | 0.007 | 0.033 | -0.037 | 0.046 | 0.007 | 0.019 | -0.015 | -0.026 | 0.041 | 0.049 | -0.01 | -0.033 | -0.042 | -0.034 | 0.065 | -0.057 | -0.029 | 0.002 | 0.017
ALKBH4 (UniProt Q9NXW9) | 0.067 | 0.084 | 0.018 | 0.078 | 0.106 | -0.129 | 0.032 | -0.006 | -0.074 | 0.091 | 0.009 | -0.126 | -0.07 | 0.017 | -0.12 | -0.086 | -0.033 | -0.065 | – | -0.11
APAF1 (UniProt O14727) | 0.207 | 0.066 | -0.073 | 0.141 | 0.016 | – | 0.037 | 0.011 | – | – | 0.001 | – | -0.153 | -0.07 | -0.08 | -0.156 | 0.135 | 0.066 | 0.047 | –
ATP1B3 (UniProt P54709) | -0.016 | -0.004 | -0.002 | -0.019 | -0.021 | 0.023 | 0.057 | -0.052 | -0.024 | 0.048 | 0.025 | 0.043 | -0.03 | -0.036 | 0.01 | 0.154 | -0.008 | -0.056 | -0.012 | -0.032
ADPRHL2 (UniProt Q9NX46) | 0.03 | 0.024 | 0.122 | 0.048 | 0.043 | 0.006 | 0.019 | 0.049 | 0.003 | -0.165 | 0 | -0.021 | -0.025 | -0.021 | -0.088 | 0.08 | -0.038 | -0.015 | -0.126 | -0.002
ASNS (UniProt P08243) | 0.006 | 0.004 | 0.053 | -0.015 | 0.012 | -0.011 | 0.034 | -0.008 | 0.002 | 0.02 | 0.046 | 0.015 | 0.006 | -0.033 | -0.029 | 0.017 | -0.003 | -0.034 | -0.007 | -0.007
BRD4 (UniProt O60885) | -0.151 | 0.078 | 0.054 | 0.003 | 0.025 | -0.003 | 0.213 | -0.002 | -0.121 | -0.117 | – | -0.018 | -0.254 | -0.174 | -0.011 | 0.094 | -0.035 | – | 0.047 | 0.101
